About 83,000 compounds went through this panel and 20% of them were active in at least one assay; those are over-represented in the sample as a whole.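 Note: values are percent growth. 100 is the growth of untreated cells, values between 100 and 0 indicate rising inhibition; between -100 and 0 indicates cell death.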 Active and inactive are the calls of the source. The calls were made as follows: active = growth percent below 10; inactive = the rest.
Columns and labels:
Test in all cases: NCI-60 one-dose screen, 48 h (100 = growth as untreated, 0 = no growth, -100 = all killed)
Details in all cases: 10 µM unless noted
[1] = test system: NCI-H23 lung
[2] = test system: NCI-H226 lung
[3] = test system: NCI-H322M lung
[4] = test system: NCI-H460 lung
[5] = test system: HOP-92 NSCLC
[6] = test system: NCI-H522 lung
[7] = test system: 786-0 renal
[8] = test system: COLO 205 colon
[9] = test system: DU-145 prostate
[10] = test system: K-562 leukemia
[11] = test system: MALME-3M melanoma
[12] = test system: MDA-MB-231 breast
[13] = test system: RXF 393 renal
[14] = test system: SF-268 CNS
[15] = test system: SF-295 CNS
[16] = test system: SF-539 CNS
[17] = test system: M14 melanoma
[18] = test system: A549/ATCC NSCLC
[19] = test system: UACC-257 melanoma
[20] = test system: HOP-62 NSCLC

Measured: growth

CCCC(C)SP(=S)(SC(C)CCC)SC(C)CCC (stereo unspecified)
inactive: [1] 95.5% | [2] 88.8% | [3] 101% | [4] 98.9% | [5] 94.7% | [6] 90.9% | [7] 98.9% | [8] 98.6% | [9] 108% | [10] 112% | [11] 87.6% | [12] 113% | [13] 95.5% | [14] 104% | [15] 101% | [16] 103% | [17] 94.4%

O=C(O)C(F)F
inactive: [1] 107% | [2] 89.9% | [3] 114% | [4] 89.2% | [5] 107% | [6] 101% | [7] 106% | [8] 105% | [9] 107% | [10] 92.4% | [11] 102% | [12] 98.9% | [13] 97.1% | [14] 98.9% | [15] 101% | [16] 97.1% | [17] 107%

CCOC(=O)c1ccccc1C(=O)OCC
inactive: [1] 109% | [2] 94.6% | [3] 97.8% | [4] 112% | [5] 89.4% | [6] 61.1% | [18] 99.2% | [7] 96.4% | [8] 120% | [9] 118% | [11] 102% | [12] 93.3% | [13] 121% | [14] 110% | [15] 83.5% | [16] 107% | [19] 91.3% | [17] 103%

CC(=O)C(N)Cc1ccccc1 (stereo unspecified)
inactive: [1] 98.3% | [3] 106% | [20] 85.1% | [5] 86.3% | [6] 91.7% | [18] 67.9% | [7] 96.5% | [8] 97.8% | [9] 99.3% | [10] 98.8% | [11] 105% | [12] 105% | [13] 101% | [14] 105% | [15] 102% | [16] 100% | [19] 73.3% | [17] 90.1%

Nc1ccc(S(=O)(=O)F)cc1
inactive: [1] 108% | [20] 109% | [4] 111% | [5] 110% | [6] 96.1% | [18] 102% | [7] 94.7% | [8] 112% | [9] 107% | [10] 91.8% | [11] 95.2% | [12] 117% | [13] 100% | [14] 99.8% | [15] 102% | [16] 103% | [19] 110% | [17] 107%

O=[N+]([O-])c1c(Cl)cc(Cl)c([N+](=O)[O-])c1Cl
inactive: [1] 98.3% | [2] 117% | [3] 119% | [4] 95.8% | [5] 99.6% | [18] 108% | [7] 126% | [8] 96% | [9] 81.3% | [10] 103% | [11] 175% | [12] 110% | [13] 131% | [14] 96% | [16] 110% | [19] 62.9% | [17] 97.2%

N[C@@H](CCC(=O)CCl)C(=O)O
inactive: [2] 104% [20 µM] | [3] 98.1% [20 µM] | [20] 95.9% [20 µM] | [4] 106% [20 µM] | [5] 84.6% [20 µM] | [6] 77.1% [20 µM] | [18] 102% [20 µM] | [7] 101% [20 µM] | [8] 106% [20 µM] | [9] 105% [20 µM] | [10] 82.9% [20 µM] | [11] 92.5% [20 µM] | [12] 92.2% [20 µM] | [13] 112% [20 µM] | [14] 98.4% [20 µM] | [15] 98.9% [20 µM] | [16] 104% [20 µM] | [19] 99.9% [20 µM]

O=C=Nc1ccc(Br)cc1
inactive: [1] 101% | [2] 98.8% | [3] 100% | [4] 103% | [6] 100% | [18] 113% | [7] 95.5% | [8] 111% | [9] 107% | [10] 99.6% | [11] 108% | [12] 108% | [13] 103% | [14] 111% | [15] 94.8% | [16] 110% | [19] 110% | [17] 100%
